Experimental data: PubChem BioAssay (NCATS)
Results filed as inconclusive are left out. Active and inactive are the calls of the source. The call rests on the fitted dose curve; in most records, active means well fitted cell-killing curve with a large enough effect; inconclusive means small, poorly fitted or top-dose-only effect, or effect the other way; inactive means no such curve, though single readings can be large or run the other way.

Experiment: Quantitative High-Throughput drug screen in 47 multiple myeloma cell lines against the NCATS MIPE library collection: SKMM1_PLB cell viability assay (AID 1919863)
Settings: SKMM1 myeloma viability, CellTiter-Glo ATP, 48 h; viability: stronger effect = lower value
Summary of the method: (§1)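 Readout: median RLU from CellTiter-Glo after 5 min at room temperature. Preceding step was 48 h drug treatment of 500 cells/well at 37 °C, 5% CO2, with DMSO-only and media-only control wells.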
Further: nearly all actives have a fitted effect of over 35% in size.
Potency means the concentration at half of the fitted maximal effect.

Row | SMILES | viability | Potency
1 | OC[C@H]1OC(O)C[C@@H](O)[C@H]1O (stereo partly specified) | 120% (inactive) | –
2 | CN[C@H]1[C@@H](O)[C@@H]2O[C@@H]3O[C@H](C)CC(=O)[C@]3(O)O[C@@H]2[C@@H](NC)[C@H]1O | – | 10500 nM (active)
3 | COc1ccc(S(=O)(=O)Nc2cccnc2Nc2ccc(O)cc2)cc1 | – | 37.2 nM (active)
4 | COc1cc(C)c(C=CC(C)=CC=CC(C)=CC(=O)O)c(C)c1C | 132% (inactive) | –
5 | CCCCCCCCc1ccc(CCC(N)(CO)CO)cc1 | – | 23500 nM (active)
6 | C[C@H](CCC(=O)O)[C@H]1CCC2C3C[C@H](O)[C@@H]4C[C@H](O)CC[C@]4(C)C3CC[C@@]21C (stereo partly specified) | 96.1% (inactive) | –
7 | Oc1cc(-c2nc(-c3ccccc3)[nH]c2-c2ccncc2)ccc1Cl | – | 16600 nM (active)
8 | C[C@H](CCC(=O)O)[C@H]1CC[C@H]2[C@@H]3[C@H](O)C[C@@H]4C[C@H](O)CC[C@]4(C)[C@@H]3CC[C@]12C | 131% (inactive) | –
9 | COc1cc2c(Nc3ccc(Cl)c(Cl)c3F)ncnc2cc1OCC1C[C@@H]2CN(C)C[C@H]2C1 | – | 5900 nM (active)
10 | COC(=O)[C@H](CCCN=C(N)N)NS(=O)(=O)c1ccc(C)cc1 | 122% (inactive) | –
11 | Oc1ccc(-c2ccc(-c3cc(Nc4cccc(CNC5CC5)c4)n[nH]3)cc2)c(O)c1 | – | 5260 nM (active)
12 | C=CCNC1=C2C[C@@H](C)C[C@H](OC)[C@@H](O)[C@@H](C)C=C(C)[C@H](OC(N)=O)[C@@H](OC)C=CC=C(C)C(=O)NC(=CC1=O)C2=O | – | 833 nM (active)
13 | CC(C)(O)Cn1c(NC(=O)c2ccc(-c3cn[nH]c3)s2)nc2cc(CN3CCOCC3)ccc21 | – | 2960 nM (active)
14 | CCCc1nc(C(C)(C)O)c(C(=O)O)n1Cc1ccc(-c2ccccc2-c2nn[nH]n2)cc1 | 131% (inactive) | –
15 | COc1cc(OC)cc(-c2ccc3ncc4ccc(=O)n(-c5ccc(N6CCNCC6)c(C(F)(F)F)c5)c4c3c2)c1 | – | 13200 nM (active)
16 | CN(C)CCN1C(=O)c2cccc3cc(N)cc(c23)C1=O | – | 18700 nM (active)
17 | COc1cc(C)c(Sc2cnc(NC(=O)c3ccc(CNC(C)C(C)(C)C)cc3)s2)cc1C(=O)N1CCN(C(C)=O)CC1 (stereo unspecified) | – | 20900 nM (active)
18 | CCNC(=O)Nc1ccc(-c2nc3c(c(N4CCOC[C@H]4C)n2)CCN(C2COC2)C3)cc1 | – | 935 nM (active)
19 | CON=C(C(=O)N[C@@H]1C(=O)N2C(C(=O)O)=C(Cn3ccc(=N)n3CCO)CS[C@H]12)c1csc(N)n1 | 112% (inactive) | –
20 | COC[C@H](NC(=O)c1cnc(C)s1)C(=O)N[C@@H](COC)C(=O)N[C@@H](Cc1ccccc1)C(=O)[C@@]1(C)CO1 | – | 372 nM (active)
21 | COc1cccc2c1C(=O)c1c(O)c3c(c(O)c1C2=O)C[C@@](O)(C(=O)CO)C[C@@H]3O[C@H]1C[C@H](N)[C@H](OC2CCCCO2)[C@H](C)O1 (stereo partly specified) | – | 2640 nM (active)
22 | O=c1ccn([C@@H]2O[C@H](CO)[C@H](O)[C@@H]2F)c(=O)[nH]1 | 118% (inactive) | –
23 | Cn1cc(CNCC2CCN(c3ncc(C(=O)NO)cn3)CC2)c2ccccc21 | – | 59 nM (active)
24 | CC(=O)NCC(=O)N1[C@H]2CC[C@H]1c1cc(Nc3ncc(C(F)(F)F)c(NC4CCC4)n3)ccc12 | – | 20900 nM (active)

Experiment: Quantitative High-Throughput drug screen in 47 multiple myeloma cell lines against the NCATS MIPE library collection: U266_ATCC cell viability assay (AID 1919864);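 on viability (% of DMSO control): 0% = media-only wells without cells and 100% = DMSO-only wells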
Settings: U266 myeloma viability, CellTiter-Glo ATP luminescence, 48 h; series mostly up to 45.8 µM; viability (% of DMSO control): at the top concentration
Summary of the method: as §1

Row | SMILES | Potency | viability (% of DMSO control)
25 | COc1ccc(C=Cc2cc(OC)c(OC)c(OC)c2)cc1NC(=O)[C@H](N)CO | 13.2 nM (active) | –
26 | CCN(CC)Cc1ccc2cc(COC(=O)Nc3ccc(C(=O)NO)cc3)ccc2c1 | 662 nM (active) | –
27 | CC(=O)OCC(=O)[C@@]1(O)CC[C@H]2[C@@H]3CCC4=CC(=O)CC[C@]4(C)[C@@H]3C(=O)C[C@@]21C | – | 119% (inactive)
28 | COc1ccc2c(c1OC)C(=O)OC2[C@H]1c2c(cc3c(c2OC)OCO3)CCN1C (stereo partly specified) | 1660 nM (active) | –
29 | COc1cccc2c1C(=O)c1c(O)c3c(c(O)c1C2=O)C[C@@](O)(C(C)=O)C[C@H]3O[C@H]1C[C@H](N)[C@H](O)[C@H](C)O1 | 166 nM (active) | –
30 | CCOC(=O)N1CCN([N+]([O-])=NOc2ccc([N+](=O)[O-])cc2C#N)CC1 | 833 nM (active) | –
31 | CN[C@H]1[C@@H](O)[C@@H]2O[C@@H]3O[C@H](C)CC(=O)[C@]3(O)O[C@@H]2[C@@H](NC)[C@H]1O | 662 nM (active) | –
32 | COc1ccc(S(=O)(=O)Nc2cccnc2Nc2ccc(O)cc2)cc1 | 1050 nM (active) | –
33 | CCCCCCCCc1ccc(CCC(N)(CO)CO)cc1 | 16600 nM (active) | –
34 | C[C@H](CCC(=O)O)[C@H]1CCC2C3C[C@H](O)[C@@H]4C[C@H](O)CC[C@]4(C)C3CC[C@@]21C (stereo partly specified) | – | 133% (inactive)
35 | Oc1cc(-c2nc(-c3ccccc3)[nH]c2-c2ccncc2)ccc1Cl | 16600 nM (active) | –
36 | NC[C@H]1O[C@H](O[C@H]2[C@@H](O)[C@@H](O[C@H]3O[C@H](CO)[C@@H](O)[C@H](N)[C@@H]3O)[C@H](N)C[C@@H]2N)[C@H](N)C[C@H]1O | – | 125% (inactive)
37 | COc1cc2c(Nc3ccc(Cl)c(Cl)c3F)ncnc2cc1OCC1C[C@@H]2CN(C)C[C@H]2C1 | 23500 nM (active) | –
38 | Oc1ccc(-c2ccc(-c3cc(Nc4cccc(CNC5CC5)c4)n[nH]3)cc2)c(O)c1 | 5260 nM (active) | –
39 | C=CCNC1=C2C[C@@H](C)C[C@H](OC)[C@@H](O)[C@@H](C)C=C(C)[C@H](OC(N)=O)[C@@H](OC)C=CC=C(C)C(=O)NC(=CC1=O)C2=O | 833 nM (active) | –
40 | CC(C)(O)Cn1c(NC(=O)c2ccc(-c3cn[nH]c3)s2)nc2cc(CN3CCOCC3)ccc21 | 1180 nM (active) | –
41 | CN(C)CCN1C(=O)c2cccc3cc(N)cc(c23)C1=O | 18700 nM (active) | –
42 | CCNC(=O)Nc1ccc(-c2nc3c(c(N4CCOC[C@H]4C)n2)CCN(C2COC2)C3)cc1 | 6620 nM (active) | –
43 | COC[C@H](NC(=O)c1cnc(C)s1)C(=O)N[C@@H](COC)C(=O)N[C@@H](Cc1ccccc1)C(=O)[C@@]1(C)CO1 | 74.3 nM (active) | –
44 | Nc1cccc2c1C(=O)N(C1CCC(=O)NC1=O)C2=O (stereo unspecified) | – | 128% (inactive)
45 | O=c1ccn([C@@H]2O[C@H](CO)[C@H](O)[C@@H]2F)c(=O)[nH]1 | 5900 nM (active) | –
46 | Cn1cc(CNCC2CCN(c3ncc(C(=O)NO)cn3)CC2)c2ccccc21 | 37.2 nM (active) | –
